Tau fluor cs = counter-screen for tau fibril formation inhibitors; tau K18 P301L Alexa594 fluorescence, heparin fibrillization; Potency, µM (series often up to 57.7 µM), for inactives: at the top dose activity change, negative = decrease; 0.93% of 280,000 active; AID 1463; note: potency is the fitted concentration of half-maximal effect; % is set by controls: 0 for no effect and ±100 for the full control effect; nearly all actives have a fitted effect of over 55% in size
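Human K18 P301L tau (15 uM unlabeled plus 0.24 uM Alexa 594-labeled, final) in 100 mM sodium acetate pH 7 was mixed with compound and 20 uM heparin and incubated 6 hr at 37 C.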
Sfp PPTase inh = blocks B. subtilis Sfp PPTase activity | Biochemical Sfp PPTase activity, qHTS | Potency, µM, for inactives: largest response in the series, negative = inhibition, most hits filed as inhibitors | 3.5% of 310,000 active | AID 1490;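 note: the enzyme is Sfp with the accession as filed and its product quenches rhodamine fluorescence; potency is the fitted concentration of half-maximal effect; 0% = enzyme reaction without inhibitor and -100% = no enzyme wells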
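Fluorescence-quenching assay: 15 nM Sfp-PPTase preincubated 15 min at room temperature with compound, then 5 uM rhodamine-CoA and 12.5 uM BHQ-2-labelled YbbR peptide added. Fluorescence (ex 525/em 598 nm) read at start and after 30 min; difference gives rate.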
Tau fibril FP = tau fibrillization inhibition (FP); P10636; K18 P301L tau heparin fibrillization, Alexa594 FP, 6 h; Potency, µM (doses to about 57.7 µM), for inactives: at the highest dose activity, negative = inhibition, hits mostly inhibitors; 0.39% of 280,000 active; note: potency is the fitted concentration of half-maximal effect; % is set by controls: 0 for no effect and ±100 for the full control effect; nearly all actives have a fitted effect of over 55% in size
Target sequence (P10636 561-689 P618L limits assumed): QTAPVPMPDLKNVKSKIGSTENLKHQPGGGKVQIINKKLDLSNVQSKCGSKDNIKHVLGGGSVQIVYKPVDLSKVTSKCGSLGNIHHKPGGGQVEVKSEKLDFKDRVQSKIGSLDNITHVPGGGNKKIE
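K18 P301L tau (15 uM unlabeled/0.24 uM Alexa 594-labeled, final) + compound + heparin 20 uM final; 100 mM NaOAc pH 7; 6 hr 37 C; ThT 30 uM final added, 1 hr RT; FP ex 555/em 632 nm.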
G9a inh = blocks human histone lysine methyltransferase G9a | G9a H3K9 monomethylation, AlphaScreen, 2 h | Potency, µM (doses to about 102 µM), without a hit: at the top dose activity, negative = inhibition, hits mostly inhibitors | 8.8% of 350,000 active; note: potency is the fitted concentration of half-maximal effect; % is set by controls: 0 for no effect and ±100 for the full control effect; nearly all actives have a fitted effect of over 75% in size
Target sequence (Q96KQ7 913-1193 limits assumed): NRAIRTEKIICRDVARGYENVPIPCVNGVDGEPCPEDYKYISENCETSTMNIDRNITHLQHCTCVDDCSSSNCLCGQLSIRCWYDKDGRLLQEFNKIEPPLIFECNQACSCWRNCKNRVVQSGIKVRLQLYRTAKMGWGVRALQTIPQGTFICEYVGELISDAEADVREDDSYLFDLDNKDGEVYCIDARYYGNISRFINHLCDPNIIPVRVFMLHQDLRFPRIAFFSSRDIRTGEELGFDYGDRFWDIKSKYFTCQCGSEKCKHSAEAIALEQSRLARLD
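Methyltransferase reactions run at room temperature for 2 h (20 nM enzyme, 500 nM biotin-H3K9 peptide, 20 uM SAM) after a 15 min compound preincubation; product detected by AlphaScreen beads and anti-H3K9me1 antibody.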
FBPA coupling cs = coupling enzyme interference in Giardia aldolase counter-screen; coupling enzyme system counterscreen, AmpLite Red fluorescence; activity change, negative = inhibition, % at 58.2 µM, hits read low; 0.67% of 290,000 active; in the data active = activity change below about -30%; note: % is set by controls: 0 for no effect and ±100 for the full control effect
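Final compound at 57.5 uM, incubated 10 min at RT with coupling enzyme reagent (glyceraldehyde-3-phosphate), then 20 min with substrate and AmpLite Red detection. Fluorescence read at 525/598 nm; tests interference with the coupling assay, not aldolase inhibition.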
Tau ThT inhib = blocks human tau fibril formation measured by thioflavin T; Potency, µM (doses to about 57.4 µM), for the others: top-dose activity, negative = inhibition, actives largely listed as inhibitors; 2.1% of 270,000 active; recombinant tau K18 P301L, heparin-induced fibrillization, ThT fluorescence; note: potency is the fitted concentration of half-maximal effect; % is set by controls: 0 for no effect and ±100 for the full control effect; nearly all actives have a fitted effect of over 55% in size
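In this qHTS, human K18 P301L tau is incubated with compound and heparin for 6 hr at 37 C, and Thioflavin T fluorescence then reports fibril load.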
Tau TEM fibril = Blocks tau fibril formation, electron microscopy. shares compounds with Tau ThT inhib. recombinant tau K18 P301L fibrillization, TEM grading; active compounds read high. AID 1719. fibril grade (0 = clumped fibrils, 4 = only tiny pieces) (no concentration beside the values). 70% of 45 active;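 active = compounds whose electron micrographs showed tau fibrils broken into shorter filaments or fragments, graded high on fibril breakup; inconclusive = micrographs gave an unclear fibril picture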
tau sediment = tau fibrillization inhibition by sedimentation; shares compounds with Tau ThT inhib; recombinant tau K18 P301L (four-repeat tau fragment), sedimentation SDS-PAGE densitometry; inhibition, % at 100 µM; 50% of 110 active; in the data active = inhibition above about 40%; inconclusive = no clear call, values can overlap the other calls; inactive = below about 18%
Sfp PPTase conf = Sfp phosphopantetheinyl transferase inhibition, confirmation; shares compounds with Sfp PPTase inh; Sfp PPTase enzymatic assay, qHTS titration; Potency, µM (highest dose often 114 µM), for the others: at the top dose activity change, negative = inhibition, usual class: inhibitors; 79% of 380 active;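 note: potency is the fitted concentration of half-maximal effect; plate controls were uninhibited Sfp reaction for no effect and no enzyme control for full effect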
Target sequence (Q9F4F7 whole entry, looked up): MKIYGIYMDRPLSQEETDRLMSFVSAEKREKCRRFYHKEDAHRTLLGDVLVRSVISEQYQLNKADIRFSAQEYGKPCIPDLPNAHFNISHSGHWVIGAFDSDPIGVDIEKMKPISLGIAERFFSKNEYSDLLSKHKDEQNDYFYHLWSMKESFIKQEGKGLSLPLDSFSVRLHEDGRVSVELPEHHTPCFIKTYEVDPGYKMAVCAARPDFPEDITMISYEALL
Sfp gel assay = Inhibits B. subtilis Sfp phosphopantetheinylation; shares compounds with Sfp PPTase inh; purified Sfp, gel-based phosphopantetheinylation read-out; Potency, µM, usual class: inhibitors; 20% of 210 active;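 active = potency below 100 µM; inconclusive = dose-dependent response but potency above 100 µM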;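 note: band intensities scaled against SCH202676 control wells before curve fitting; potency is an IC50 for inhibitors of Sfp transfer activity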
The depositor's hits bear a star; i = inactive; ? = inconclusive; . = no result given; ! = repeats disagree; [ ] = another dose, or the depositor's remark. An excerpt weighted towards active compounds, which were near 11% of everything screened. Unless noted, calls come from the whole dose curve; as a rule, active = well fitted curve in the direction sought with a large enough effect; inconclusive = small, poorly fitted or top-dose-only effect, or another doubt; inactive = no such curve, though single readings can be large; an effect the other way counts as inactive or inconclusive.

SMILES	Tau fluor cs	Sfp PPTase inh	Tau fibril FP	G9a inh	FBPA coupling cs	Tau ThT inhib	others
Fc1ccc(C(OCCN2CCCC2)c2ccc(F)cc2)cc1	9%	3%	0%	2%[59 µM]	3	3%
CCN1C[C@]2(C)CC[C@H](OC)[C@@]34[C@H]1C1(OCO[C@@]15C[C@H](OC)C1C[C@]3(O)C5[C@H]1OC)[C@@H](O)[C@H]24	-2%	8%	2%	.	2	-2%
COc1cc2c(cc1OC)[C@H](C)NCC2	.	15%	.	15%[21.5 µM]	0	.
O=C(O)c1ccccc1N=Nc1c(O)[nH]c(=O)[nH]c1=O	9%	-6%	5%	?	-5	-4%
CCOC(=O)N(c1ccccc1)P1(=S)OCCO1	-8%	40µM*	-12%	?	-1	?
CCOC(=O)C(SP(=S)(OC)OC)c1ccccc1 (configuration not stated)	.	?	.	.	1	.
CN(C)S(=O)(=O)c1cccc(C(=O)N2CCC(C(=O)O)(c3ccccc3)CC2)c1	.	4%	.	-19%	5	.
C(#CCN1CCOCC1)COCC#Cc1ccccc1	3%	15%	10%	?	0	-5%
Cc1n[nH]c(C)c1CCCCOc1ccc([N+](=O)[O-])cc1	.	6%	.	50µM*	0	.
O=C1NC(=O)C(=Cc2ccc(-c3cc(Cl)ccc3[N+](=O)[O-])o2)C(=O)N1	-26%	-102%	-4%	4µM*	2	7.9µM*
CC(=O)Nc1ccc(N(C(=O)Cn2nnc3ccccc32)C(C(=O)NC2CCCC2)c2ccc(O)c(O)c2)cc1 (configuration not stated)	-14%	-14%	-4%	50µM*	-2	-16%
CCc1ccccc1NC(=O)NNS(=O)(=O)c1cc(C)ccc1C	.	5%	.	58%	3	.
N[C@@H](Cn1ccc(=O)[nH]c1=O)C(=O)O	.	.	.	1.5µM*	.	.
Cc1ccc(NC(=O)c2cnc3sc(N4CCOCC4)nn3c2=O)cc1N(C)C	-14%	.	0%	-3%[59 µM]	.	?
CC(=O)O.CC(=O)O.[Cd]	-8%	25µM*	-15%	.	0	?
C#CC(C)(O)CC (configuration not stated)	.	-2%	.	5%[12.7 µM]	.	.
CCOc1ccccc1CN1CCN(S(=O)(=O)CC)CC1	-12%	-27%	-9%	13µM*	2	-8%
CC(C)c1cc2c(c(O)c1O)[C@@]1(C(=O)O)CCCC(C)(C)[C@@H]1CC2	?	1.4µM*	?	3.5µM*	-43*	14µM*	Sfp PPTase conf=2.6µM*;Sfp gel assay=i
C[C@@H]1Cc2c(Cl)cc(C(=O)N[C@H](Cc3ccccc3)C(=O)O)c(O)c2C(=O)O1	.	6%	.	.	10	.
CCc1ccccc1N1C(=O)CC(=O)NC1=O	-13%	-17%	-15%	-19%[59 µM]	-1	?
O=C1NC(=O)N(CCC2=CCCCC2)C(=O)/C1=C/c1cccs1	0%	-15%	5%	14µM*	5	-5%
CC(Cc1ccc(OCC(=O)O)cc1)NCC(O)c1cccc(Cl)c1 (configuration not stated)	1%	5%	1%	21%[12.7 µM]	.	-5%
CCOc1ccccc1N1C(=O)NC(=O)/C(=C/c2ccc3c4c(cccc24)CC3)C1=O	-13%	56µM*	-6%	27%[0.501 µM]	2	?
O=C(CF)NC(NC(=S)Nc1cccc([N+](=O)[O-])c1)C(Cl)(Cl)Cl (configuration not stated)	-20%	-3%	-3%	35µM*	0	-6%
COc1ccc(-c2cc(=O)c3cc(OCC(=O)OC(C)C)ccc3o2)cc1	-12%	.	4%	7%[59 µM]	.	?
SMILES	Tau fluor cs	Sfp PPTase inh	Tau fibril FP	G9a inh	FBPA coupling cs	Tau ThT inhib	others
C=C(C)[C@@]12OC3(c4ccccc4)O[C@@H]1[C@@H]1[C@@H]4O[C@]4(CO)[C@@H](O)[C@]4(O)C(=O)C(C)=C[C@H]4[C@@]1(O3)[C@H](C)[C@H]2OC(=O)/C=C/C=C/c1ccccc1	.	0%	.	.	-7	.
C[C@H](N)[C@H](O)c1ccc(O)c(O)c1	.	35µM*	.	1.6µM*	-34*	.	Sfp PPTase conf=?;Sfp gel assay=74µM*
CCCN1CCc2cccc3c2C1Cc1ccc(O)c(O)c1-3 (configuration not stated)	18µM*[quencher]	56µM*	32µM*	1µM*	.	14µM*
COc1cc2c(cc1O)C[C@H]1c3c(cc(O)c(OC)c3-2)CCN1C	.	9%	.	-5%[59 µM]	5	.
Cc1cccc(N2CCc3c2nc2ccccc2c3N)c1	?	28µM*	9%	?	-34*!	?	Sfp PPTase conf=26µM*;Sfp gel assay=i
CCOc1ccc(NC(=O)c2cc3c(C)nn(-c4ccccc4)c3s2)cc1	?	.	?	-6%[59 µM]	.	-9%
CC(N)[C@H](O)c1ccc(O)c(O)c1 (some centres not stated)	?	.	?	14µM*	.	3.5µM*	Tau TEM fibril=2*;tau sediment=70*
C=CCn1c(O)c(C(C)=NCCO)c(=O)[nH]c1=O	-4%	15%	-3%	25%[2.33 µM]	0	-7%
Oc1cccc[c]1[Hg][Cl]	.	0.14µM*	.	?	.	.
O=C1C2CC=CCC2C(=O)N1SC(Cl)(Cl)Cl (configuration not stated)	.	6.3µM*	.	1.6µM*	.	.	Sfp PPTase conf=9.4µM*;Sfp gel assay=6.2µM*
COc1cccc2c1C13CC[N+]4(CC5CC5)CO[C@]1(CCC(=O)C3)C4C2	-3%	21%	-5%	21%[59 µM]	.	-3%
CC(C)Nc1ccc(Nc2ccccc2)cc1	.	8.9µM*	.	1.6µM*	.	.	Sfp PPTase conf=11µM*;Sfp gel assay=?
